Laboratory results published in PubChem BioAssay AID720540 (National Center for Advancing Translational Sciences (NCATS), 2013).
Out of some 1,300 compounds screened, about 460 (35%) were called active. Inconclusive results (about 39%) are left out. Calls come from the whole dose curve; as a rule, active = well fitted inhibition curve with a large enough effect; inconclusive = small, poorly fitted or top-dose-only effect; inactive = flat fitted curve, though single readings scatter. This is one part of the list.

molecular target: Protein phosphatase EYA2 (Homo sapiens) (UniProt O00167); assay: qHTS for Inhibitors of the Phosphatase Activity of Eya2: Confirmatory Assay for Cherry-picked Compounds; conditions: purified EYA2 phosphatase activity, qHTS confirmation; series mostly up to 46.1 µM; note: nearly all actives have a fitted effect of over 65% in size
Summary of the method: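 Eya2 (0.2 uM working solution) preincubated 10 min at room temperature with compound in pH 7.5 HEPES buffer with MgCl2, BSA, DTT. OMFP added (50 uM working solution), 10 min more; fluorescence 485/525 nm, normalized to EGTA and DMSO.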
Potency is the fitted concentration of half-maximal effect.

Sequence of Protein phosphatase EYA2 (Homo sapiens) (O00167 whole entry, looked up): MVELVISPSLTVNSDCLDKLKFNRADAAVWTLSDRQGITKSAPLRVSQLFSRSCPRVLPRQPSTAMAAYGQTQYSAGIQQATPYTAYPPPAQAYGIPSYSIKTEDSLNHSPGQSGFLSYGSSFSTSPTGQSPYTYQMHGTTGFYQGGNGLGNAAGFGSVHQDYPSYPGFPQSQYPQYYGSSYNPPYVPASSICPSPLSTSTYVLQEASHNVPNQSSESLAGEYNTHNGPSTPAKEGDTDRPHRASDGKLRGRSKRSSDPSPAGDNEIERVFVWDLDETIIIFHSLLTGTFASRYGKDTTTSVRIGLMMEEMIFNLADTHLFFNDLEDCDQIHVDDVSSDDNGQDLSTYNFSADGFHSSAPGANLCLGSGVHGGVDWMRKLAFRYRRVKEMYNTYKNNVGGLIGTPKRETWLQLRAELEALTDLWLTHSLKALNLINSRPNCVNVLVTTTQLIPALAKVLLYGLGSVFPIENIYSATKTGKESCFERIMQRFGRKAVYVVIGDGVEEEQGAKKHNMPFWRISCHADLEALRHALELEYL

Potency, inactive:
O=C(O)c1ccc(Nc2cnc3ccccc3n2)cc1
Cc1ccc(-n2nnnc2C(=Cc2ccc(N(C)C)cc2)c2nnnn2-c2ccc(C)cc2)cc1
CCOc1ccc(NC(=O)c2sccc2-n2cccc2)cc1
CN(C)C(C)(C)C#CC(O)(c1ccccc1)c1ccccc1
C[C@@]12CCC=C[C@H]1[C@H](c1ccc3ccccc3c1/C=C/c1ccccc1)N(Cc1ccccc1)C2=O
COc1ccc(CC(CC(=O)O)C(=O)Nc2ccc(Cl)c(Cl)c2)cc1 (stereo not given)
COc1ccc(CCNC(=O)C(=O)NCc2cccs2)cc1OC
O=C(O)c1c(C(=O)N2N=C3/C(=C/c4ccccc4)CCCC3C2c2ccccc2)cccc1[N+](=O)[O-] (stereo not given)
O=C(NCc1ccco1)C1CC2CCC1C2 (stereo not given)
COc1cc([C@H]2Oc3cc([C@H]4Oc5cc(O)cc(O)c5C(=O)[C@@H]4O)ccc3O[C@@H]2CO)ccc1O
CCC(=O)NC(=S)Nc1ccc(NC(=O)COc2ccc([N+](=O)[O-])cc2)cc1
O=C(Cn1c(S(=O)(=O)Cc2ccccc2)nc2ccccc21)N1CCCCC1
O=C(CN1C(=O)c2ccccc2C1=O)Nc1nc(-c2cccc([N+](=O)[O-])c2)cs1
O=C(COC(=O)c1cc(-c2cccnc2)nc2ccccc12)Nc1ccc(F)cc1F
COC(=O)c1sc2cc(C(F)(F)F)cnc2c1-c1cccnc1
Cc1c(C(=O)/C=C/N(C)C)nnn1-c1ccc(Cl)cc1Cl
CCN(CC)C(=O)CC(c1ccc(OC)cc1)c1c(OC)cc(OC)c2ccc(=O)oc12 (stereo not given)
CCOCCCNC(=O)c1cc2sc(Cl)cc2n1CC
CSc1cccc(NC(=O)CCCOc2cc(=O)n(C)c3ccccc23)c1
O=C(CC1(O)C(=O)Nc2ccccc21)c1ccccc1 (stereo not given)
CCOC(=O)N1CCN(S(=O)(=O)c2ccc(C(=O)NNc3nc4ccc(Cl)cc4s3)cc2)CC1
CCCC(=O)Nc1ccc(NC(=S)NC(=O)c2cccs2)cc1
COCc1nnc(NC(=O)c2ccc(S(=O)(=O)N3CCOCC3)cc2)o1
O=C(CCN1C(=O)/C(=C\C=C\c2ccccc2)SC1=S)Nc1ccc(C(=O)O)cc1
N#C/C(=C/c1ccc(OC(=O)c2ccc(Br)s2)cc1)c1nc2ccccc2[nH]1
COc1ccc(N)cc1-n1c(C)ccc1C
Cc1cc(=O)n2nc(N3CCCC(C(=O)Nc4ccc(C)c(C)c4)C3)sc2n1 (stereo not given)
Cc1ccc(C2CC(c3ccc(Br)cc3)=NN2C(=O)CSC2=NN3CCCC(=O)N=C3S2)cc1 (stereo not given)
O=S(=O)(c1ccc(Cl)cc1)N1CCOCC1
CCSc1nnc(-c2ccc(S(=O)(=O)N3CCOCC3)cc2)n1C
S=C(Nc1ccc2c(c1)OCCO2)Nc1ccc2c(c1)OCO2
O=C(CSc1ccc2c(c1)OCCO2)Nc1ccc2c(c1)OCO2
COc1ccc(-c2cn3c(C)c(C(=O)NCc4ccc5c(c4)OCO5)sc3n2)cc1
Cc1cc(/C=C2\C(=N)N3N=C(CC(=O)N4CCOCC4)SC3=NC2=O)c(C)n1Cc1ccccc1
CCc1nc2ccc(C(=O)NCCOc3ccc(OC)cc3)cn2c1N(CCC(C)C)CCN(C)C
O=c1cc2ncc(-n3cc([N+](=O)[O-])cn3)cn2[nH]1
CCc1nc2ccc(C(=O)NCCCN(C)C)cn2c1N(C)Cc1ccc(OC)cc1
COc1ccc(CC(=O)Nc2cccc(Cl)c2C)cc1S(=O)(=O)N1CCOCC1
CCOc1ccccc1O[C@H](c1ccccc1)[C@H]1CNCCO1
CCn1c(C)cc(/C=C2/SC(=O)N(C(C)C(=O)OC)C2=O)c1C (stereo not given)

Potency, active:
Cc1ccccc1C(=O)NC(=S)Nc1ccccc1N1CCCC1 13.5 µM
CN(C)CCNc1ccc2ncn3c4ccc(O)cc4c(=O)c1c23 3.38 µM
Cc1cc(/C=C2\C=Cc3ccccc32)ccc1N(C)C 7.57 µM
COc1ccc(NC(=O)/C(C#N)=C/c2ccc(-c3ccc(Cl)c(C(=O)O)c3)o2)cc1 19 µM
CS(=O)(=O)c1ccc(C(=O)Nc2nc(-c3ccco3)c(-c3ccco3)s2)cc1 12 µM
Cc1cc(Nc2ccccc2C(=O)O)n(-c2cccc(Cl)c2)n1 6.75 µM
C[n+]1ccc(/C=C/c2cc[n+](C)c3ccccc23)c2ccccc21 9.53 µM
Cc1c(CC(=O)N[C@@H](C)C(=O)O)c(=O)oc2cc3occ(-c4ccccc4)c3cc12 8.49 µM
O=C(O)c1ccccc1-c1ccccc1C(=O)Nc1ccc2oc(=O)c3ccccc3c2c1 8.49 µM
O=c1c(CO)cc(CO)cc(CO)c1O 5.36 µM
COc1ccc(CCn2c(=N)c(C(=O)NCc3ccco3)cc3c(=O)n4ccccc4nc32)cc1OC 15.1 µM
CNc1ccc(C=C2C=Cc3ccccc32)cc1 15.1 µM
O=C(Nc1nc(-c2ccco2)c(-c2ccco2)s1)C1CC(=O)N(c2ccc3c(c2)OCCO3)C1 (stereo not given) 19 µM
CC(=O)Nc1ccc(S(=O)(=O)NC2=C(N3CCN(Cc4ccccc4)CC3)C(=O)c3ccccc3C2=O)cc1 19 µM
Clc1ccc(-c2ccc(CNCc3ccccn3)o2)cc1 15.1 µM
Nc1ccc2c(c1Cl)C(=O)c1ccc(N)c(Cl)c1C2=O 3.01 µM
COc1cnc(-c2ccccn2)nc1Oc1ccc(C(C)(C)C)cc1 3.79 µM
CN(C)c1ccc(Sc2ccc3nc(N)nc(N)c3c2)cc1 6.75 µM
COc1ccc(C(=O)Nc2nnc(-c3ccccc3)o2)cc1OC 19 µM
O=C(Nc1ccc(F)cc1)c1ccc2[nH]c(=O)c(=O)[nH]c2c1 4.78 µM
O=C(c1cccs1)N1CCC(c2nc3c(nnn3Cc3cccc(Cl)c3)c(=O)[nH]2)CC1 10.7 µM
COc1ccc2ccccc2c1C=NN1CCCCC1 16.9 µM
COc1cc2c(cc1OC)-c1cc(Nc3ccc(F)cc3)nc(=O)n1CC2 2.39 µM
CCn1nc(C(=O)Nc2nc(-c3ccccn3)cs2)c2ccccc2c1=O 4.26 µM
O=c1[nH][nH]cc1C=Nc1cc(Cl)ccc1O 5.36 µM
Oc1ccccc1C=NC1CCCCC1N=Cc1ccccc1O (stereo not given) 19 µM
COc1ccc(OC)c(Nc2nc(-c3sc(N)nc3C)cs2)c1 8.49 µM
COc1cc(NC(=O)c2cccs2)c(OC)cc1NC(=O)CCC(=O)Nc1ccc2ncccc2c1 1.69 µM
O=C(NN1C(=O)/C(=C/C=C/c2ccco2)SC1=S)c1ccncc1 6.01 µM
Cn1ccc2c(N3CCCC3)cc3c(c21)C1CCC3C1 (stereo not given) 21.3 µM
O=C(C1=C(O)C(=O)N(c2nc3ccc(Cl)cc3s2)C1c1ccco1)c1ccco1 (stereo not given) 16.9 µM
C=C(CC[C@]12OC(C(=O)O)C(O)(C(=O)O)C(C(=O)O)(O1)C(OC(=O)/C=C/[C@@H](C)C[C@@H](C)CC)C2O)[C@@H](OC(C)=O)[C@H](C)Cc1ccccc1 (stereo not given in full) 19 µM
O=C1/C(=C\c2cccc([N+](=O)[O-])c2O)SC(=S)N1Cc1ccccc1 6.75 µM
N#Cc1c(N)n(-c2cccc(C(=O)O)c2)c2nc3ccccc3nc12 16.9 µM
Cc1ccc(Nc2nc(NCCO)nc3c2cnn3C)cc1Cl 7.57 µM
COc1cc(NC(=O)CN2C(=O)CSc3ccc(S(=O)(=O)N4CCCC4)cc32)cc(OC)c1 5.36 µM
COc1ccccc1CNC(=O)CSc1ccc(-c2ccccn2)nn1 12 µM
N#CC1=C(N)n2c(s/c(=C\c3cccs3)c2=O)=C(C#N)C1c1cccs1 (stereo not given) 19 µM
CC1CCC(=NNc2ccc(C(F)(F)F)cc2[N+](=O)[O-])CC1 (stereo not given) 7.57 µM
Cc1c(CCC(=O)O)c(=O)oc2c(C)c(OCc3cc4c(cc3Cl)OCO4)ccc12 9.53 µM
CN(C)c1ccc(/C=C2\C=Cc3cc(N)ccc32)cc1 8.49 µM
O=[N+]([O-])c1ccc(/C=C2\C=Cc3ccccc32)cc1 4.78 µM
CCN(CC)c1ccc(NC(=O)c2ccc3c(c2)c(C)c(C)n3C)cc1 13.5 µM
C/C(=C1/C=Nc2ccccc21)c1ccc(N(C)C)cc1 19 µM
O=S(=O)(Nc1nccs1)c1ccc(NCc2cc(Br)cc(Br)c2O)cc1 1.07 µM
CN1/C(=C\C(=S)NC(=O)c2ccccc2Cl)C(C)(C)c2ccccc21 16.9 µM
O=S(=O)(O)c1ccc2c(N=Nc3ccc(S(=O)(=O)O)c4ccccc34)c(O)c(S(=O)(=O)O)cc2c1 7.57 µM
COc1ccc(C(NC(C)=O)c2cc(Cl)c3cccnc3c2O)cc1OC (stereo not given) 1.69 µM
O=S(c1cc(Cl)cc(Cl)c1O)c1cc(Cl)cc(Cl)c1O 1.35 µM
CCNc1ccc2noc3c2c1C(=O)c1ccccc1-3 6.75 µM
Cc1c(C(=O)O)c(O)cc2c1C(=O)c1c(O)c([C@H]3O[C@H](CO)[C@@H](O)[C@H](O)[C@H]3O)c(O)c(O)c1C2=O 16.9 µM
CC1C=CCC2C(=O)N(c3ccc(OC(=O)c4ccco4)cc3)C(=O)C12 (stereo not given) 7.57 µM
Nc1nc2c(c(=O)[nH]1)C(c1ccccc1)C1=C(N2)c2ccccc2C1=O (stereo not given) 1.69 µM
COc1ccc(C(=O)Nc2nc(-c3ccccn3)cs2)cc1S(=O)(=O)N1CCOCC1 1.51 µM
Cc1c(CCO)c(=O)n(-c2ccccc2)n1S(=O)(=O)c1c(Cl)cc(Cl)cc1Cl 3.01 µM
